Data taken from PMC6792352, “Limited Chemical Structural Diversity Found to Modulate Thyroid Hormone Receptor in the Tox21 Chemical Library” (Environmental Health Perspectives, 2019).
Structures can show the parent of a compound that is named as a salt.

These compounds were tested on thyroid hormone receptor (endogenous TRα and TRβ). Details: read-out: Average AC50 (uM) GH3-TRE-Antag, antagonist mode, 1 nM T3, no GH3 cytotoxicity hit.
Design: species or system GH3-TRE-Luc (rat pituitary); GH3-TRE-Luc luciferase reporter, antagonist mode against 1 nM T3, loss of signal, qHTS

SMILES	AC50
CCCOc1ccc(S(=O)(=O)N2CCN(CC)CC2)cc1-c1nc2c(CC)n(Cc3ccccn3)nc2c(=O)[nH]1 [UK-343664]	76.4 µM
CC#Cc1cc(C)nc(Nc2ccccc2)n1 [Mepanipyrim]	64.8 µM
Cc1oc(C)c(C(=O)Nc2ccccc2)c1C [Methfuroxam]	23.1 µM
Cc1cccc(N(C)C(=S)Oc2ccc3ccccc3c2)c1 [Tolnaftate]	> 20 µM
NC(=O)C1(N2CCCCC2)CCN(CCCC(=O)c2ccc(F)cc2)CC1 [Pipamperone dihydrochloride]	25.9 µM
O=C(O)COc1cc(Cl)c(Cl)cc1Cl [2,4,5-Trichlorophenoxyacetic acid]	70.6 µM
CCN(Cc1c(F)cccc1Cl)c1c([N+](=O)[O-])cc(C(F)(F)F)cc1[N+](=O)[O-] [Flumetralin]	39.8 µM
CC(C)CC(=O)C1C(=O)c2ccccc2C1=O [2-Isovaleryl-1,3-indanedione]	77.1 µM
Cc1cc(C(C)(C)C)cc(C)c1CC1=NCCN1 [Xylometazoline hydrochloride]	11 µM
CC(O)(CS(=O)(=O)c1ccc(F)cc1)C(=O)Nc1ccc(C#N)c(C(F)(F)F)c1 (stereo not shown) [Bicalutamide]	35.3 µM
CC/C=C\CCOC(=O)c1ccccc1 [(3Z)-Hex-3-en-1-yl benzoate]	73.9 µM
CCCCOC(=O)c1ccc(N)cc1 [Butyl 4-aminobenzoate]	21.8 µM
CCC(=O)Nc1ccc(Cl)c(Cl)c1 [Propanil]	92.4 µM
CC(=O)OC(c1ccccc1)C(Cl)(Cl)Cl (stereo not shown) [2,2,2-Trichloro-1-phenylethyl acetate]	55.4 µM
CC(=O)[C@H]1[C@H](C#N)C[C@H]2[C@@H]3CC=C4C[C@@H](O)CC[C@]4(C)[C@H]3CC[C@@]21C [Pregnenolone carbonitrile]	13.1 µM
OCc1c2ccccc2cc2ccccc12 [9-Anthracenemethanol]	64.3 µM
CC1=C(C)S(=O)(=O)CCS1(=O)=O [Dimethipin]	86.8 µM
NC(=S)NC(N)=S [2,4-Dithiobiuret]	45 µM
CCCCNC1CC(C)(C)NC(C)(C)C1 [N-Butyl-2,2,6,6-tetramethylpiperidin-4-amine]	60.2 µM

SMILES	AC50
CCOc1ccc2nc3cc(N)ccc3c(N)c2c1 [Ethacridine lactate hydrate]	40.1 µM
CC1=C2[C@H](/C=C(\C)C(=O)O)CC[C@@H](C)[C@H]2CC1 [Valerenic acid]	57.5 µM
CC(C)(c1ccc(O)cc1)c1ccc(O)cc1 [BPA, bisphenol A]	66.6 µM
C/C=C1/C(=O)C[C@H]2[C@@H]3CCC4=CC(=O)CC[C@]4(C)[C@H]3CC[C@]12C [Guggulsterone E]	18 µM
Brc1ccc(Oc2ccccc2)cc1 [p-Bromodiphenyl ether]	44.7 µM
CCOC(=O)C(C)Oc1ccc(Oc2cnc3cc(Cl)ccc3n2)cc1 (stereo not shown) [Quizalofop-ethyl]	78.2 µM
O=C(OCc1ccccc1)c1ccc(O)cc1 [Benzylparaben]	> 50 µM
O=C(N[C@H]1N=C(c2ccccc2F)c2cccc3c2N(CC3)C1=O)c1cc2ccccc2[nH]1 [Pranazepide]	12.1 µM
CC(=O)[C@@]1(O)CC[C@H]2[C@@H]3C=C(Cl)C4=CC(=O)CC[C@]4(C)[C@H]3CC[C@@]21C [Chlormadinone]	30.7 µM
C[C@]12C=CC(=O)N[C@@H]1CC[C@@H]1[C@@H]2CC[C@]2(C)[C@@H](C(=O)Nc3cc(C(F)(F)F)ccc3C(F)(F)F)CC[C@@H]12 [Dutasteride]	3.44 µM
C1COC(NC(C2CC2)C2CC2)=N1 [Rilmenidine]	29.6 µM
CC1(C)[C@H](/C=C(\Cl)C(F)(F)F)[C@@H]1C(=O)O[C@@H](C#N)c1cccc(Oc2ccccc2)c1 [?-Cyhalothrin]	33.9 µM
COCC(C)N(C(=O)CCl)c1c(C)csc1C (stereo not shown) [Dimethenamid]	> 50 µM
C=C/C(C)=C/C/C=C(\C)CCC=C(C)C [alpha-Farnesene]	44.9 µM
O=c1oc2ccccc2c(O)c1C1CCCc2ccccc21 (stereo not shown) [Coumatetralyl]	> 90 µM
[H]/N=C(\N/C(=N/[H])Nc1ccc(Cl)cc1)NC(C)C [Proguanil hydrochloride]	2.32 µM
CCOC(=O)Oc1c(OC)cc(C(=O)O[C@@H]2C[C@@H]3CN4CCc5c([nH]c6cc(OC)ccc56)[C@H]4C[C@@H]3[C@H](C(=O)OC)[C@H]2OC)cc1OC [Syrosingopine]	19 µM
O=C(NOC[C@H](O)CO)c1ccc(F)c(F)c1Nc1ccc(I)cc1F [PD 0325901]	4.11 µM

Same assay, conditions: read-out: Average AC50 (uM) GH3-TRE-Antag, antagonist mode, 1 nM T3, no GH3 cytotoxicity hit, Average AC50 (uM) GH3-TRE-Antag, 24 h

SMILES	AC50
CCCCCCn1cc[n+](C)c1 [1-Hexyl-3-methylimidazolium hexafluorophosphate]	53.8 µM
Nc1c2c(nc3ccccc13)CCCC2 [Tacrine]	41.7 µM
Nc1c2c(nc3ccccc13)CCCC2 [1,2,3,4-Tetrahydro-9-acridinamine hydrochloride]	92.1 µM
